The record followed here is PubChem BioAssay (EPA / NIEHS).

Records with an inconclusive call do not appear. Activity calls are given as the source filed them. The calls were made as follows: active = hit-call score of the fitted dose curve at least 0.9, where 1 is the maximum; inconclusive = response in the unintended direction; inactive = score below 0.9.

Read-out in this experiment: organic anion transporter (SLCO1B1), SLCO1B1 (gene 10599)
Put plainly: CLD_SLCO1B1_6hr: CellzDirect (CLD) Gene Expression Assay for organic anion transporter (SLCO1B1) at 6 hours (AID 2283668).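 Also: active means mRNA induction above DMSO baseline.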 Here is the method: CLD_6hr is a cell-based, multiplexed-readout assay that uses hepatocyte, a human liver primary cell, with measurements taken at 6 hours after chemical dosing in a 96-well plate.CLD_SLCO1B1_6hr is one of 16 assay component(s) measured or calculated from the CLD_6hr assay. It is designed to make measurements of mRNA induction, a form of inducible reporter, as detected with chemiluminescence signals by Quantitative Nuclease Protection Assay (qNPA) technology.Data from the assay component CLD_SLCO1B1_6hr was analyzed at the endpoint, CLD_SLCO1B1_6hr, in the positive analysis fitting direction relative to DMSO as the negative control and baseline of activity. Using a type of inducible reporter, gain-of-signal activity can be used to understand changes in the reporter gene as they relate to the gene SLCO1B1. Furthermore, this assay endpoint can be referred to as a primary readout. To generalize the intended target to other relatable targets, this assay endpoint is annotated to the transporter intended target family, where subfamily is organic anion transporter.
Human hepatocyte cultures were treated daily for two consecutive days with fresh dosing solutions containing appropriate concentrations of the 320 ToxCast chemicals (chemical identities were blinded to CellzDirect and other ToxCast collaborators), vehicle control (0.2% DMSO), and positive control inducers as summarized in Table 1. Due to the large number of treatment groups and chemicals examined, the ToxCast chemicals were divided into two groups (spanning two independent cultures of hepatocytes from separate donor preparations (Hu778: ToxCast plates 1 and 2; Hu776: ToxCast plates 3 and 4). Each preparation of human hepatocyte cultures was treated with respective vehicle control, medium only control, set of six positive controls/reference chemicals for the five hepatic receptor pathways, and a subset of eight of the ToxCast chemicals (indoxacarb, pyrithiobac-sodium, norflurazon, cyhalofop-butyl, methomyl, thiram, acetochlor, and propiconazole). These replicate data, coupled with internal replicates designed within the blinded ToxCast chemical library, provided additional data to evaluate interindividual differences between hepatocyte preparations and their potential impact on chemical profiles.Cell morphology and integrity were evaluated using phase-contrast microscopy as an indicator of hepatocyte cell health (Tyson & Green, 1987). Cultures for each treatment group (i.e., media, vehicle [0.2% DMSO], positive control inducers [multiple concentrations], and the ToxCast chemicals [multiple concentrations]) were observed and cell morphology was assessed relative to vehicle control cultures at each harvest time point (0, 6, 24, or 48 h). […] Images were evaluated at the conclusion of the study to assess changes in cell integrity and account for the effects of chemical exposure on uncharacteristic changes in concentration-dependent gene expression profiles. The results from these determinations of apparent cytotoxicity were annotated (yes/no) alongside the corresponding qNPA data for reference.At the conclusion of each treatment period, hepatocyte cultures (96-well) were washed with 1 volume of HBSS, lysed by addition of 25 ul ArrayPlate lysis buffer (HTG, Tucson, AZ), and 70 ul/well of Denaturation Oil, denatured by incubation at 95C for 10 min, and frozen at approximately -70C until analysis by nuclease protection assay (qNPA) (Roberts et al., 2007). For qNPA analysis, cell lysates were thawed at 50C for approximately 30 min, qNPA probes were added, and samples were incubated at 95C for 10 min to begin the detection process by denaturing the target RNA, dissociating the duplexes and secondary structure hybridization. At the conclusion of the hybridization period, S1 nuclease reagent was added to each sample to digest all nonprotected nucleotides at 50C for 60-90 min. […]
Turning to `COCc1cnc(C2=NC(C)(C(C)C)C(=O)N2)c(C(=O)O)c1` (stereo not drawn), the compound was classed as inactive.
The entry for `COC(=O)c1c(C(F)F)nc(C(F)(F)F)c(C2=NCCS2)c1CC(C)C` is “inactive”.
As for `CCOc1nc(F)cc2nc(S(=O)(=O)Nc3c(Cl)cccc3Cl)nn12`, the compound was called inactive.
The same measure for `CCOP(=O)(OCC)Oc1nc(Cl)c(Cl)cc1Cl`: “inactive”.
Turning to `COc1cc(OC)nc(NC(=O)NS(=O)(=O)c2ncccc2OCC(F)(F)F)n1`, the compound was classed as inactive.
The same measure for `CC1(C)C(C=C(Cl)Cl)C1C(=O)OC(C#N)c1cccc(Oc2ccccc2)c1` (stereo not drawn): “inactive”; for `Clc1nc(Cl)nc(Nc2ccccc2Cl)n1`: “inactive”.
The same measure for `CCOC(=O)C(C)OC(=O)c1cc(Oc2ccc(C(F)(F)F)cc2Cl)ccc1[N+](=O)[O-]` (stereo not drawn): “inactive”; for `COCC(=O)N(c1c(C)cccc1C)C(C)C(=O)OC` (stereo not drawn): “inactive”; for `CCCN(CC)CC1COC2(CCC(C(C)(C)C)CC2)O1` (stereo not drawn): “inactive”.
On to `CSC(=O)c1c(C(F)F)nc(C(F)(F)F)c(C(=O)SC)c1CC(C)C`, for which the result was inactive.
The entry for `CCNC(=O)NC(=O)C(C#N)=NOC` is “inactive”; for `CC(C)C1(C)N=C(c2ncccc2C(=O)O)NC1=O` (stereo not drawn) it is “inactive”; for `CN=C=S` it is “inactive”.
The same measure for `CC(C)N1C(=O)c2ccccc2NS1(=O)=O`: “inactive”; for `O=c1n(Cl)c(=O)n(Cl)c(=O)n1Cl`: “inactive”.
The same measure for `C=CCOC(=O)C(C)(C)OC(=O)c1cc(-n2c(=O)cc(C(F)(F)F)n(C)c2=O)ccc1Cl`: “inactive”; for `N#Cc1c(Cl)cccc1Cl`: “inactive”; for `CCCCC(C#N)(Cn1cncn1)c1ccc(Cl)cc1` (stereo not drawn): “inactive”.
Take `CCCCC(O)(Cn1cncn1)c1ccc(Cl)cc1Cl` (stereo not drawn): the call was inactive.
Consider `CCN(CC)c1nc(C)cc(OP(=S)(OC)OC)n1`, for which the result was inactive.
The same measure for `CC1(C)CCC(=Cc2ccc(Cl)cc2)C1(O)Cn1cncn1` (stereo not drawn): “inactive”.
The entry for `CCCCOCN(C(=O)CCl)c1c(CC)cccc1CC` is “inactive”; for `Nc1c(Cl)c(F)nc(OCC(=O)O)c1Cl` it is “inactive”.
On to `CO/N=C(/C1=NOCCO1)c1ccccc1Oc1ncnc(Oc2ccccc2Cl)c1F`, for which the result was inactive.
The entry for `OC(c1ccc(Cl)cc1)(c1ccc(Cl)cc1)C(Cl)(Cl)Cl` is “inactive”; for `CS(=O)(=O)c1cc(C(F)(F)F)ccc1C(=O)c1cnoc1C1CC1` it is “inactive”; for `COP(=O)(OC)O/C(C)=C/C(=O)N(C)C` it is “inactive”.
`Cc1ccc(N=CN(C)C=Nc2ccc(C)cc2C)c(C)c1`: the result was inactive.
In the case of `Clc1cccc(C(Cl)(Cl)Cl)n1`, the outcome was inactive.
Consider `COCC(C)N(C(=O)CCl)c1c(C)csc1C` (stereo not drawn), for which the outcome was inactive.
For `O=P(O)(O)CCCl`, the call was inactive.
For the compound `CCCC(=NOCC)C1=C(O)CC(CC(C)SCC)CC1=O` (stereo not drawn), the result was inactive.
